Measurements: PubChem BioAssay AID1159580 (chemical genetic matrix, 2015)
The whole screen tested about 5,500 compounds, of which about 2,000 (36%) were called active. About 18% were inconclusive and are not listed. Cut-off read from the data, not from the text of the source: active = normalized growth mostly below about 0.91 (no sharp cut-off); inconclusive = no clear call, values can overlap the other calls; inactive = mostly above about 0.92. The list shows a part of the results.

Test: chemical genetic growth profiling, strain panel (AID 1159580);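 note: tested at 20 µM; growth read once vehicle control cultures reached saturation at 30 °C; 1 = growth at the plate median or of vehicle wells; lower values mean less growth of the strain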
Conditions: S. cerevisiae deletion strains, growth OD

Measured: normalized growth

O=C(Nc1ccc(Cl)cc1Cl)c1cnccc1C(F)(F)F
inactive: locus YAR019C, strain CDC15, active compounds read low 0.978 | locus YBL105C, strain PKC1, active compounds read low 0.976 | locus YBR135W, strain CKS1, active compounds read low 0.981 | locus YBR136W, strain MEC1, active compounds read low 0.971 | locus YBR160W, strain CDC28, active compounds read low 0.974 | locus YDL017W, strain CDC7, active compounds read low 0.984 | locus YDL028C, strain MPS1, active compounds read low 0.976 | locus YDL101C, strain DUN1, active compounds read low 0.964 | locus YDL108W, strain KIN28, active compounds read low 0.97 | locus YDL132W, strain cdc53, active compounds read low 0.972 | locus YDL214C, strain PRR2, active compounds read low 0.987 | locus YDR052C, strain DBF4, active compounds read low 0.977 | locus YDR054C, strain cdc34, active compounds read low 0.977 | locus YDR226W, strain ADK1, active compounds read low 0.976 | locus YDR477W, strain SNF1, active compounds read low 0.981 | locus YER123W, strain YCK3, active compounds read low 0.958 | locus YER133W, strain GLC7, active compounds read low 0.976 | locus YFL009W, strain cdc4, active compounds read low 0.971 | locus YFL029C, strain CAK1, active compounds read low 0.975 | locus YFR003C, strain YPI1, active compounds read low 0.977 | locus YFR019W, strain FAB1, active compounds read low 0.98 | locus YFR028C, strain CDC14, active compounds read low 0.97 | locus YGR040W, strain KSS1, active compounds read low 0.977 | locus YGR052W, strain FMP48, active compounds read low 1.13 | locus YGR092W, strain DBF2, active compounds read low 0.998 | locus YHR030C, strain SLT2, active compounds read low 1.15 | locus YHR079C, strain IRE1, active compounds read low 1.09 | locus YHR082C, strain KSP1, active compounds read low 1.11 | locus YHR205W, strain SCH9, active compounds read low 0.974 | locus YIL147C, strain SLN1, active compounds read low 0.971 | locus YJL095W, strain BCK1, active compounds read low 1.14 | locus YJL128C, strain PBS2, active compounds read low 0.935 | locus YJL157C, strain FAR1, active compounds read low 0.973 | locus YJR016C, strain ILV3, active compounds read low 0.976 | locus YJR066W, strain TOR1 (second series), active compounds read low 1 | locus YJR066W, strain TOR1, active compounds read low 1.12 | locus YKL048C, strain ELM1, active compounds read low 0.974 | locus YKL067W, strain YNK1, active compounds read low 0.981 | locus YKL101W, strain HSL1, active compounds read low 0.986 | locus YKL193C, strain SDS22, active compounds read low 0.967 | locus YKL203C, strain TOR2, active compounds read low 1.05 | locus YLR113W, strain HOG1, active compounds read low 1.05 | locus YLR133W, strain CKI1, active compounds read low 0.988 | locus YLR403W, strain SFP1, active compounds read low 0.967 | locus YML070W, strain DAK1, active compounds read low 0.98 | locus YMR001C, strain CDC5, active compounds read low 0.972 | locus YMR205C, strain PFK2 (second series), active compounds read low 0.993 | locus YMR277W, strain FCP1, active compounds read low 0.962 | locus YNL006W, strain LST8, active compounds read low 0.973 | locus YNL020C, strain ARK1, active compounds read low 0.989 | locus YNL161W, strain CBK1, active compounds read low 0.974 | locus YNL183C, strain NPR1, active compounds read low 1.1 | locus YNL207W, strain RIO2, active compounds read low 0.976 | locus YNL222W, strain SSU72, active compounds read low 0.976 | locus YNL307C, strain MCK1 (second series), active compounds read low 0.988 | locus YOL078W, strain AVO1, active compounds read low 0.975 | locus YOL136C, strain PFK27, active compounds read low 0.982 | locus YOR061W, strain CKA2, active compounds read low 0.99 | locus YOR119C, strain RIO1, active compounds read low 1.01 | locus YOR231W, strain MKK1, active compounds read low 1.1 | locus YOR329C, strain SCD5, active compounds read low 0.975 | locus YPL031C, strain PHO85, active compounds read low 0.977 | locus YPL153C, strain RAD53, active compounds read low 0.99 | locus YPL204W, strain HRR25, active compounds read low 0.976 | locus YPL209C, strain IPL1, active compounds read low 0.967 | locus YPL256C, strain CLN2, active compounds read low 1.07 | locus YPR025C, strain CCL1, active compounds read low 0.976 | locus YPR106W, strain ISR1, active compounds read low 0.972 | locus YPR111W, strain DBF20, active compounds read low 0.974 | strain NNK1, active compounds read low 0.971 | strain TSCII, active compounds read low 0.972
